Bioassay records: PubChem, National Center for Advancing Translational Sciences (NCATS)
Shiga toxin inh = blocks Shiga toxin action in Vero cells; Vero cells, Shiga toxin protein synthesis inhibition reporter; inhibition, % at 38.7 µM; 9.2% of 290,000 active; AID 2315; in the data active means inhibition mostly above about 28%, no sharp cut-off; inactive means mostly below about 43%; further: 0% is about no effect
FMDV antiviral = blocks foot and mouth disease virus. 1.2% of 410,000 active. Potency, µM (series often up to 57.9 µM), for the others: top-dose activity change, negative = inhibition, actives largely listed as inhibitors. AID 1159524. FMDV antiviral cell-based qHTS; calls by dose curve; tested in HEK293T cells; further: read-out not given here; potency means the concentration at half of the fitted maximal effect; on the % scale 0 is the no-effect control and ±100 the full control effect; nearly all actives have a fitted effect of over 45% in size
Cycloheximide cs = counter-screen for Shiga toxin inhibitors: cycloheximide protein synthesis inhibition. cell reporter, cycloheximide protein synthesis inhibition counterscreen. max response, %. 12% of 300,000 active; in the data active means max response mostly above about 13%, no sharp cut-off; inactive means mostly below about 14%; further: read at 38.3 µM for the half of the compounds with a filed dose; 0% is about no effect
Sm TGR inh = S. mansoni TGR enzyme inhibition. Q962Y6. purified TGR, DTNB reduction, TNB absorbance 405 nm. Potency, µM (doses to about 114 µM), for inactives: at the highest dose activity change, negative = inhibition, most hits filed as inhibitors. 3% of 360,000 active. AID 485364; active means well fitted inhibition curve with a large enough effect; inconclusive means small, poorly fitted or top-dose-only effect; inactive means no such curve, though single readings can be large or run the other way; further: potency means the concentration at half of the fitted maximal effect; on the % scale 0 is the no-effect control and ±100 the full control effect; nearly all actives have a fitted effect of over 60% in size
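First, TGR (20 nM dispensed) and NADPH were mixed with compound. Second, a 15 min room-temperature incubation followed. Third, further NADPH and then DTNB were added to start the reaction. Finally, TNB absorbance was monitored kinetically.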
Numbers without * were called inactive; i = inactive; ? = inconclusive; . = not tested or not shown; + = active, no number; ! = not confirmed by another sample; [ ] = another dose, or the depositor's remark. Hits are enriched below; roughly 12% of the tested compounds scored in any of these assays.

SMILES	Shiga toxin inh	FMDV antiviral	Cycloheximide cs	Sm TGR inh
CCOc1cnc(-c2ccc(OC)cc2)o1	55*	23%	15*	25%
COc1cc(/C=N/NC(=O)c2cccc([N+](=O)[O-])c2)ccc1OCc1ccccc1	-16	17%	2	2%
CCOc1ccc(NC(=O)CN2CCc3ccccc3C2)cc1	-9	26%	-3	0%
COc1ccc(SC[C@H](CC(C)C)N2CCN(C)CCC2=O)cc1	75*	60%	17*	-15%
COc1ccccc1OC(=O)c1ccc(SC)cc1OC	15	42%	14*	-15%
Cc1ccc(-n2nnnc2SCC(=O)Nc2ccc3c(c2)COC3=O)cc1C	-4	22%	17*	6%
Cc1cccc(OCC(=O)Nc2sc3c(c2C#N)CCC3)c1	60*	.	21*	-10%
O=C(CCCSc1nc2ccccc2[nH]1)NCc1ccccc1F	4	-9%	7	-33%
O=C(CCc1ccc(S(=O)(=O)NCCc2ccccc2)cc1)NCc1ccco1	15	-1%	-1	45µM*
CN(c1ccc(Cl)cc1)S(=O)(=O)c1nnc(NC(=O)c2ccco2)s1	-9	-2%	-1	20µM*!
Cc1ccc(NC(=S)N2CCC(c3ccc(C)cc3)C2)cc1 (configuration not stated)	98*	67%	46*	3%
CCOC(=O)c1ccccc1NC(=O)CSc1cn(CC(=O)N2CCOCC2)c2ccccc12	.	-2%	.	-10%
Cc1ccc(S(=O)(=O)C(CNC(=O)c2c(F)cccc2F)c2ccco2)cc1 (configuration not stated)	.	27%	.	-13%
CCOc1cccc2cc(-c3csc(NC(=O)CCC(=O)N4CCC(C)CC4)n3)c(=O)oc12	21	4%	-1	-22%
CCSc1nn(CC(=O)Nc2cccc(CC)c2)c(N)c1S(=O)(=O)c1ccccc1	.	?	.	2%
COc1ccc(C(=O)NC(=S)NNC(=O)Cc2cccs2)cc1	55*	-6%	18*	3%
O=S(=O)(c1ccccc1)c1nnn2c1nc(NC1CCCCC1)c1sccc12	.	-1%	.	-1%
COc1ccc(C(=O)c2cn(CC(=O)Nc3ccc4c(c3)OCCO4)c3ccc(OC)cc3c2=O)cc1	.	-16%	.	5%
CCCCC(=O)OCC(=O)c1ccc(OCC)cc1	22*	65%	58*	-1%
Cc1ccc(NC(=O)COC(=O)CSC(=S)N2CCOCC2)cc1	42	29%	27*	0%
COc1cc(NS(=O)(=O)c2ccc(NC(=S)NC(=O)c3ccco3)cc2)nc(OC)n1	-6	86%	8	32µM*
O=c1cccccc1NN=C1CCCCCC1	82*	18%	23*	-23%
CCCCNC(=O)c1cc2c(=O)n3cccc(C)c3nc2n(CCN2CCOCC2)c1=N	10	-16%	-4	1%
COc1ccc2nc(NC(=O)c3ccc(-n4nc(C)cc4C)cc3)sc2c1	-16	-12%	-3	-24%
COc1ccc(CCNC(=O)c2cc(S(=O)(=O)N3CCCC(C)C3)cn2C)cc1OC (configuration not stated)	.	?	.	1%
SMILES	Shiga toxin inh	FMDV antiviral	Cycloheximide cs	Sm TGR inh
O=c1c2ccccc2nc(/C=C/c2cccc(Br)c2)n1CCCO	-14	-27%	0	12%
Cc1onc(-c2ccccc2Cl)c1C(=O)Nc1ccccc1C(N)=O	-10	11µM*	-2	-3%[11.4 µM]
Cc1ccccc1Nc1nn2c(=O)c3ccccc3nc2s1	21	39%	11	14%
COc1cc(NC(=S)Nc2cccc(C)n2)cc(OC)c1OC	-19	10%	1	10%
CSc1nsc(SCC(=O)Nc2ccc(F)cc2F)n1	52*	39%	32*	-7%
O=[N+]([O-])c1ccc2c(c1)nc1n2CCN(CC2CCCO2)C1 (configuration not stated)	24	32%	28*	?
O=C(NCc1csc(-c2cccs2)n1)C1CCC1	48*	79%	38*	1%
Fc1ccc(CNc2nc(-c3ccco3)cc(C(F)(F)F)n2)cc1	5	-28%	2	25µM*
COc1ccc(C(=O)Nc2nc(C)cc(C)n2)cc1	15	-12%	1	22µM*
NC(=O)c1ccccc1-c1nc(-c2ccccc2)no1	95*	54%	44*	1%
COc1cccc(CN(C)C(=O)c2cc(-c3ccc(F)cc3)nc3ccccc23)c1	-14	-27%	-4	2.2µM*
N#C/C(=C\c1cc([N+](=O)[O-])c(N2CCOCC2)cc1N1CCOCC1)c1nc2ccccc2[nH]1	-1	-15%	0	-7%
CCN(CC(=O)Nc1ccc(NC(C)=O)cc1)C(=O)/C=C/c1ccco1	.	-3%	.	3%
CNc1nc(-c2ccc(N(C)C)cc2)nc2ccccc12	.	20%	.	.
O=C(Nc1nc2ccsc2c(=O)s1)C1CCC1	55*	88%	41*	10%
COc1cc2nc(SCC(=O)Nc3cccc(C)c3)n3nc(CCn4c(C)nc5ccccc54)nc3c2cc1OC	.	-9%	.	-1%
COc1cn(CC(=O)Nc2ccc(F)cc2)c(CN2CCCCC2)cc1=O	.	-10%	.	5%
COC(=O)c1ccccc1S(=O)(=O)Oc1ccc(-c2ccc(C(=O)O)cc2)cc1	1	30%	4	0%
CCCCc1ccc(/C(C)=N/NC(=O)C2CCCC2)cc1	-3	24%	8	0%
Cc1cccc(-c2nc(SCc3cc(=O)c4c(C)cc(C)cc4[nH]3)n[nH]2)c1	.	-18%	.	-3%
COc1ccc(/C(N)=N/OC(=O)c2ccc3c(c2)OCO3)cc1	46*	17%	52*	?
CCOC(=O)c1cccc(NC(=O)CSc2ncc3c(n2)-c2ccc(Cl)cc2N(Cc2ccccc2)S3(=O)=O)c1	.	-21%	.	-31%
Cc1cc(C)nc(NS(=O)(=O)c2ccc(NC(=S)NC(=O)c3ccco3)cc2)n1	-8	102%	-1	14µM*
Cc1ccc(NC(=O)Cn2ncc3ccccc32)c(Cl)c1	55*	52%	52*	16%
COCCNC(=O)/C(C#N)=C\c1ccc(CNC(=O)C(=O)Nc2ccc(C)c(C)c2)o1	-4	?	-1	.
SMILES	Shiga toxin inh	FMDV antiviral	Cycloheximide cs	Sm TGR inh
Nn1c(SCc2ccccc2F)nnc1-c1ccccn1	135*	51%	33*	17%
Cc1ccc(C(=O)NC(C(=O)Nc2ccccc2)c2ccccc2)cc1 (configuration not stated)	0	-3%	7	23%
O=C(NC1CCCCC1)c1ccc(-c2ccccc2[N+](=O)[O-])o1	105*	0%	44*	-9%
Cc1nc(NC(=S)Nc2ccccc2)sc1C	127*	39%	43*	?
O=S1(=O)NCC23CCC(CC21)O3 (configuration not stated)	-15	.	5	.
CCCCCn1c(=O)[nH]c2cc(C(=O)NCc3ccc(F)cc3)ccc2c1=O	.	-16%	.	-2%
Cc1ccc(C2=NOC(=O)/C2=C\C=C\c2ccccc2)cc1	3	14µM*	8	?
COc1cccc(-c2cc(C(=O)Nc3ccccc3)c3ccccc3n2)c1	.	-11%	.	.
Cc1ccccc1CN1CCN(C(=O)c2ccco2)CC1	36	29%	33*	0%
CC(=O)OCC(=O)[C@@]1(O)CCC2C3C[C@H](C)C4=CC(=O)C=CC4(C)C3C(O)CC21C (some centres not stated)	-2	.	-2	.
c1ccc(N2CCN(c3nc4cc5c(cc4s3)OCCO5)CC2)cc1	95*	7%	84*	-12%
O=C(CCSCc1ccccc1F)N1CCN(c2ccccn2)CC1	79*	.	28*	-21%
Cc1[nH]c2ccccc2c1C(=O)COc1ccccc1	49	24%	15*	6%
C#CCN(C[C@@H]1[C@@H](OC(=O)NCc2ccccc2F)[C@@H](OC(=O)NCc2ccccc2F)Cn2c(=O)ccc(=O)n21)S(=O)(=O)c1ccc(C)cc1	.	14µM*	.	.
